Results reported in PubChem BioAssay (Tox21).
Values joined by “and” are separate entries in the source; they are usually repeats but may differ in a detail not shown here. Equal entries are not always repeated. Inconclusive results are not listed. Values without a mark were called inactive. Active and inactive are the calls of the source. Calls follow the shape of the dose curve; as a rule, active = well fitted cell-killing curve with a large enough effect in the repeat runs; inconclusive = weak or mixed curves, or effect the other way; inactive = flat fitted curve, though single readings scatter.

Assay: qHTS RealTime-Glo MT Cell Viability Assay in HEK293 cells - 40 hour (AID 1224874); also: nearly all actives have a fitted effect of over 50% in size
Details: RealTime-Glo luminescence; max response: hits give low values
Excerpt: U.S. Tox21 Program National Center for Advancing Translational Sciences [NCATS] NIH Chemical Genomics Center [NCGC] U.S. Environmental Protection Agency [EPA] National Institutes of Environmental Health Sciences [NIEHS] National Toxicology Program [NTP] U.S. Food and Drug Administration [FDA] Tox21 Assay Overview: Measure of cell viability is critical in the cell-base assay. Analysis of cell viability is necessary for the characterization of cell responses to cytotoxic drugs and environmental stress. A RealTime-Glo MT Cell Viability Assay to monitor cell viability in real time of continues cell culture during 40 hours of compound treatment was used to screen Tox21 10K library compounds in Hek293 cells. The RealTime-Glo MT Cell Viability Assay is a nonlytic, homogeneous, bioluminescent method to measure cell viability in real time using a simple, plate-based method. The assay involves adding NanoLuc luciferase and a cell-permeant prosubstrate to cells in culture. Viable cells reduce the proprietary prosubstrate to generate a substrate for NanoLuc luciferase. This substrate diffuses from cells into the surrounding culture medium, where it is rapidly used by the NanoLuc Enzyme to produce a luminescent signal. The signal correlates with the number of viable cells, making the assay well suited for cytotoxicity studies.
Tox21 Assay Protocol Summary: The mixture of Hek293 cell suspension and reagents were dispensed at 600cells/6 ul/well in 1536-well tissue culture treated black solid bottom plates using a Multidrop dispenser. After the assay plates were incubated at a 37 C/5% CO2 incubator for 5 hours, 23 nL of compounds dissolved in DMSO, positive and negative controls was transferred to the assay plate by a pintool work station. The plates were incubated at 37 C for 40 hours. The luminescence intensity were measured at 0h, 8h, 16h, 24h, 32h and 40h time points using ViewLux plate reader during compound treatment.
% is scaled to controls: 0 for no effect and ±100 for the full control effect; potency is read from the fitted curve at half-maximal effect.

Question: For `CCCCC(=O)O`, which max response is on record?
Answer: 6.05% and 6.12%

Question: For `CC(=O)OCc1ccc2c(c1)OCO2`, which max response is on record?
Answer: 2.92% and 8.23%

Question: With `CCCCCCC(=O)O` as the molecule, how does the max response read?
Answer: 0.822% and 2.88%

Question: Which max response does the source give for `CC(C)=CCC/C(C)=C/C=O` here?
Answer: 4.59% and 11.5%

Question: With `COC(=O)/C=C\C(=O)OC` as the molecule, how does the max response read?
Answer: 12.2% and 10.6%

Question: For `COc1ccc2cc3[n+](cc2c1OC)CCc1cc2c(cc1-3)OCO2`, which Potency is on record?
Answer: 4.4 µM (active) and 9.52 µM (active)

Question: For `CCCCCCCCC(=O)O`, which max response is on record?
Answer: 1.64% and 2.96%

Question: For `CC(O)CNCC(C)O` (stereo not given), which max response is on record?
Answer: 3.16%

Question: Which max response does the source give for `C[n+]1ccn(CCO)c1` here?
Answer: 6.1% and 16.8%

Question: With `O=c1n(CCCN2CCN(c3cccc(Cl)c3)CC2)nc2ccccn12` as the molecule, how does the Potency read?
Answer: 13.8 µM (active) and 9.52 µM (active)

Question: For `O=[N+]([O-])c1ccccc1C(F)(F)F`, which max response is on record?
Answer: 3.79% and 8.48%

Question: For `CO[Si](CCCNCCN)(OC)OC`, which max response is on record?
Answer: 4.43% and -18.7%

Question: For `CC(C=O)Cc1ccc(C(C)(C)C)cc1` (stereo not given), which max response is on record?
Answer: 0.145% and -7.53%

Question: With `CCN(CC)CCNC(=O)c1ccc(N)cc1` as the molecule, how does the max response read?
Answer: 3.82% and 1.96%

Question: For `CN=C(NC#N)NCCSCc1nc[nH]c1C`, which max response is on record?
Answer: 4.13% and 1.71%

Question: For `COC(=O)OC`, which max response is on record?
Answer: 8.45% and 1.69%

Question: With `OC[C@H]1O[C@@H](Oc2ccc(O)cc2)[C@H](O)[C@@H](O)[C@@H]1O` as the molecule, how does the max response read?
Answer: 3.45% and 3.98%

Question: Which max response does the source give for `CC(C)(CO)CO` here?
Answer: 3.9% and 0.954%

Question: With `COc1c(Cl)ccc(Cl)c1C(=O)O` as the molecule, how does the max response read?
Answer: 2.72% and -3.19%

Question: Which max response does the source give for `O=C1C(N(CO)C(=O)NCO)N(CO)C(=O)N1CO` (stereo not given) here?
Answer: 0.683% and 1.21%

Question: Which max response does the source give for `C[Si](C)(C)N[Si](C)(C)C` here?
Answer: 2.88% and 0.469%

Question: For `Cc1nnc(NS(=O)(=O)c2ccc(N)cc2)s1`, which max response is on record?
Answer: -1.44% and 9.25%

Question: For `CCCCCC(C)=O`, which max response is on record?
Answer: 0.796% and 0.918%

Question: With `Cc1cc(CC(=O)O)n(C)c1C(=O)c1ccc(Cl)cc1` as the molecule, how does the max response read?
Answer: -0.154% and 2.14%

Question: Which max response does the source give for `Cc1ccccc1C=O` here?
Answer: 5.78% and -0.406%

Question: For `COc1ccc([C@@H]2CC(=O)c3c(O)cc(O[C@@H]4O[C@H](CO[C@@H]5O[C@@H](C)[C@H](O)[C@@H](O)[C@H]5O)[C@@H](O)[C@H](O)[C@H]4O)cc3O2)cc1OC`, which max response is on record?
Answer: 14.9% and 7.9%

Question: For `CC(=O)CC(=O)N(C)C`, which max response is on record?
Answer: 0.701% and 6.53%

Question: For `CC(=O)OC[C@H]1O[C@@](COC(C)=O)(O[C@H]2O[C@H](COC(C)=O)[C@@H](OC(C)=O)[C@H](OC(C)=O)[C@H]2OC(C)=O)[C@@H](OC(C)=O)[C@@H]1OC(C)=O`, which max response is on record?
Answer: -0.774% and 5.83%

Question: With `NC(N)=S` as the molecule, how does the max response read?
Answer: 2.78% and 0.322%

Question: With `CC(C)c1ccc(C(C)C)cc1` as the molecule, how does the max response read?
Answer: 6.04% and 0.0055%

Question: Which max response does the source give for `CCCOC(=O)NCCCN(C)C` here?
Answer: 3.11% and 1.66%

Question: For `OC1CCCCC1`, which max response is on record?
Answer: 6.11% and 1.84%

Question: For `Cc1ncc(CO)c(CO)c1O`, which max response is on record?
Answer: 6.27% and -1.31% and 5.41%

Question: Which max response does the source give for `CC[N+](CC)(CC(=O)Nc1c(C)cccc1C)Cc1ccccc1` here?
Answer: -15.4% and 1.42%

Question: Which max response does the source give for `CCCCCCCC(=O)O` here?
Answer: 3.06% and 7%

Question: With `COc1ccccc1[N+](=O)[O-]` as the molecule, how does the max response read?
Answer: 3.8% and 3.66%

Question: For `O=C(O)C1=NN(c2ccc(S(=O)(=O)O)cc2)C(=O)C1`, which max response is on record?
Answer: 6.57% and 2.54%

Question: Which max response does the source give for `CC1(C)C(=O)N(Cl)C(=O)N1Cl` here?
Answer: 1.41% and 7.94%

Question: For `CC(CN1c2ccccc2Sc2ccccc21)N(C)C` (stereo not given), which Potency is on record?
Answer: 39.3 µM (active) and 43.6 µM (active) and 6.01 µM (active)

Question: For `OCc1ccc(Cl)cc1Cl`, which max response is on record?
Answer: 3.27% and 4.82%
